From PubChem BioAssay AID652105 (National Center for Advancing Translational Sciences (NCATS), 2013)
The campaign covered roughly 330,000 compounds. About 4,100 (1.2%) were called active. Roughly 2% stayed inconclusive and do not appear here. The sample as a whole holds a higher share of actives than the screen did. Values without a mark were called inactive. How the source made its calls: active means max response of -50% or lower; inconclusive means between -30% and -50%; inactive means -30% or higher.

Each molecule was assayed against Phosphatidylinositol 5-phosphate 4-kinase type-2 alpha (Homo sapiens) (UniProt P48426) (assay: qHTS for Inhibitors of phosphatidylinositol 5-phosphate 4-kinase (PI5P4K)). Details: PI5P4Kalpha enzyme, ADP-Glo luminescence, 60 min; active compounds read low.
Summary of the method: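 ADP-Glo luminescence end-point after a 60 min room-temperature kinase reaction. PI5P4Kalpha and substrate in HEPES pH 7.4 buffer with EGTA, 0.1% CHAPS and 5% DMSO; ATP at 5 microM final.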
Further: value at the top dose of about 77 µM.
On the % scale 0 is the no-effect control and ±100 the full control effect.

Chain of Phosphatidylinositol 5-phosphate 4-kinase type-2 alpha (Homo sapiens) (P48426 whole entry, looked up): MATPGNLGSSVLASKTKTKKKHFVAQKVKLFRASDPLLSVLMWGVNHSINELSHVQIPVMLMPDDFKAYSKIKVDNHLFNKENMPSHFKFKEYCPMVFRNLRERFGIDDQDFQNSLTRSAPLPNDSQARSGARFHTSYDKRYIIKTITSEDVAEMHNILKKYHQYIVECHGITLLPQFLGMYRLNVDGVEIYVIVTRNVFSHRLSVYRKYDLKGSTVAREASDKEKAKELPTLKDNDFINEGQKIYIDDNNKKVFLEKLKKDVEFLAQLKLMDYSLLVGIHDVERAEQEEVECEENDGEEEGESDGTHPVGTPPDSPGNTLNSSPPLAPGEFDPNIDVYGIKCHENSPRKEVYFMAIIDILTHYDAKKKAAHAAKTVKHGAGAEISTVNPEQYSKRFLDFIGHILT

Q: With `CC(=O)Nc1cc(-c2ccccc2N(C)C)cn2c(-c3ccc(F)c(Cl)c3)cnc12` as the molecule, how does the max response read?
A: The max response was -1.56%.

Q: `CCOC(=O)C1=CCC(c2ccc(F)cc2)N(S(=O)(=O)c2ccc(C)cc2)C1` (centres undefined) was tested. Which max response did it give?
A: The max response was 8.18%.

Q: `CCCCCc1c(Cc2ccccc2)ncn1CCc1ccccc1OC` was tested. Which max response did it give?
A: Its max response is -4.89%.

Q: With `O=C(NNC(=O)c1cc2c(s1)CCCC2)c1ccccc1` as the molecule, how does the max response read?
A: Its max response is 0.43%.

Q: How did the max response turn out when `Nc1ccc2[nH]c(=S)sc2c1` was run?
A: The max response was -73.9% (active).

Q: `O=C1CSC(=S)N1/N=C/c1ccc(O)c([N+](=O)[O-])c1` was tested. Which max response did it give?
A: The max response was -104% (active).

Q: With `CC(C)C1C(=O)N(Cc2cn(CCC3OCCO3)nn2)CCS(=O)(=O)N1Cc1ccc(-c2ccccc2C(F)(F)F)cc1` (centres undefined) as the molecule, how does the max response read?
A: The max response was 22.5%.

Q: How did the max response turn out when `CCc1nc2c(OCCOc3ccccc3)cccn2c1N(C)C(=O)c1cccs1` was run?
A: Its max response is -2.92%.

Q: `CCC(=C/c1sc2ccc3ccccc3c2[n+]1C)/C=C1\Sc2ccc3ccccc3c2N1C` was tested. Which max response did it give?
A: Its max response is -90.2% (active).

Q: With `Cc1cccc(N2CCN(c3ccc(NC(=O)/C=C\C(=O)O)cc3)CC2)c1` as the molecule, how does the max response read?
A: Its max response is -9.89%.

Q: Which max response does the source give for `O=c1c2ccccc2oc2nc(C3CCCCC3)n(Cc3ccco3)c(=O)c12` here?
A: Its max response is 0.643%.

Q: Which max response does the source give for `CCCCOCCCNC(=O)C[C@@H]1C[C@@]2(C(=O)OCC)CCCC=C2N(CCC2=CCCCC2)C1=O` here?
A: The max response was 1.62%.

Q: `Cn1nnnc1SCC(=O)Nc1nc2ccccc2s1` was tested. Which max response did it give?
A: The max response was 5.87%.

Q: How did the max response turn out when `CC(Sc1nnnn1C)C(=O)NC(=O)NC1CCCCC1` (centres undefined) was run?
A: The max response was -0.0816%.

Q: With `CCn1c(COc2c(C)cccc2C)nnc1SCc1nc2ccccc2c(=O)[nH]1` as the molecule, how does the max response read?
A: The max response was -1.01%.

Q: With `COc1c(C)cc(C(O)c2ncc(-c3cccc(C(F)(F)F)c3)[nH]2)cc1C` (centres undefined) as the molecule, how does the max response read?
A: Its max response is -7.49%.

Q: How did the max response turn out when `Cc1sc2nc(CSCC(=O)NC3CCCCC3)[nH]c(=O)c2c1C` was run?
A: Its max response is -13.2%.

Q: With `COC(=O)[C@]12CCCCC=C1N(Cc1ccc3c(c1)OCO3)C(=O)[C@H](CC(=O)NCc1cccs1)C2` as the molecule, how does the max response read?
A: The max response was 1.05%.

Q: How did the max response turn out when `O=C(Nc1ccc2c(c1)OCCO2)C1c2ccccc2OCC(=O)N1Cc1ccccn1` (centres undefined) was run?
A: Its max response is 6.39%.

Q: `CCOc1ccc(NC(=O)CCNC(=O)c2ccc(Br)cc2)cc1` was tested. Which max response did it give?
A: Its max response is -0.675%.

Q: Which max response does the source give for `CCOc1ccc(-n2c(O)c(/C=N/c3ccnn3Cc3ccncc3)c3ccccc3c2=O)cc1` here?
A: Its max response is 1.64%.

Q: `C[C@H]1Cn2cnc(C(=O)N[C@H](C)c3ccccc3)c2C(=O)N1` was tested. Which max response did it give?
A: Its max response is -2.59%.

Q: For `COc1ccc(N2C(=O)CC(Nc3ccc(F)cc3)C2=O)c([N+](=O)[O-])c1` (centres undefined), which max response is on record?
A: Its max response is -6.93%.

Q: With `CCc1nc2ccc(C(=O)NCCNC(C)=O)cn2c1N(CC)Cc1cccc(Br)c1` as the molecule, how does the max response read?
A: The max response was 2.11%.

Q: Which max response does the source give for `Nc1ccccc1SC(C[N+](=O)[O-])c1ccccc1` (centres undefined) here?
A: Its max response is -75.7% (active).

Q: How did the max response turn out when `N#CC1=C(N)Oc2[nH]c(=S)[nH]c(=O)c2C12C(=O)Nc1ccccc12` (centres undefined) was run?
A: The max response was -89.2% (active).

Q: `COCOc1cccc(CN2CCC(C)(Oc3ccc(SC)cc3)C2)c1` (centres undefined) was tested. Which max response did it give?
A: Its max response is 9.73%.

Q: `CCCOc1ccc(F)cc1-c1cc(C(=O)Nc2ccc(F)cc2)[nH]n1` was tested. Which max response did it give?
A: Its max response is 0.345%.

Q: Which max response does the source give for `Cc1ccc(S(=O)(=O)N2CCN(CC(=O)N/N=C/c3cc([N+](=O)[O-])ccc3Cl)CC2)cc1` here?
A: Its max response is 4.76%.

Q: `Cc1nn(CC(=O)N/N=C/c2ccc(F)cc2)c(C)c1[N+](=O)[O-]` was tested. Which max response did it give?
A: Its max response is -2.33%.

Q: For `O=C(N/N=C/c1ccc(Cl)cc1)c1nc2ccc([N+](=O)[O-])cc2c(=O)[nH]1`, which max response is on record?
A: Its max response is -60.4% (active).

Q: How did the max response turn out when `COc1ccc2[nH]c(=S)cc(C)c2c1` was run?
A: The max response was -9.52%.

Q: Which max response does the source give for `CN1C2CCC1CC(NC(=O)c1ccc([N+](=O)[O-])cc1)C2` (centres undefined) here?
A: The max response was 0.848%.

Q: Which max response does the source give for `Cc1ccc(N2NC(=O)/C(=C/C=C/c3ccco3)C2=O)cc1C` here?
A: The max response was -13.7%.

Q: With `CCc1c(C)[nH]c(=S)c(C#N)c1C` as the molecule, how does the max response read?
A: Its max response is -67.1% (active).

Q: For `O=c1oc2cc(O)ccc2cc1-c1ccc(F)cc1`, which max response is on record?
A: The max response was -58.1% (active).

Q: How did the max response turn out when `Nc1ccccc1SCc1cc([N+](=O)[O-])cc2c1OCOC2` was run?
A: Its max response is 0.872%.

Q: How did the max response turn out when `Cc1ccc(S(=O)(=O)/N=C2\C=C(NS(=O)(=O)c3ccc(C)cc3)C(=O)c3ccccc32)cc1` was run?
A: Its max response is -25.4%.

Q: Which max response does the source give for `CN(Cc1cn(Cc2ccc(C(F)(F)F)cc2)nn1)C1CN(Cc2cn(Cc3ccc(C(F)(F)F)cc3)nn2)S(=O)(=O)C1` (centres undefined) here?
A: Its max response is 11.5%.

Q: How did the max response turn out when `CCCCn1nnnc1C(c1ccccc1)N1CCN(c2ccccc2OC)CC1` (centres undefined) was run?
A: Its max response is 1.03%.

Q: With `O=CNc1cc(-c2ccc(C(=O)N3CCOCC3)cc2)cn2c(-c3ccc(F)cc3)cnc12` as the molecule, how does the max response read?
A: The max response was -15.7%.

Q: For `COc1ccc(-c2cc3ccc(OCc4nn[nH]n4)cc3oc2=O)cc1`, which max response is on record?
A: Its max response is -28.7%.

Q: Which max response does the source give for `CC(C)CN1C(=O)CN(S(C)(=O)=O)CC1(C)C(=O)NCc1ccccc1` (centres undefined) here?
A: Its max response is -3.28%.

Q: For `CCCOc1ccc(F)cc1-c1cc(C(=O)Nc2ccc(F)c(Cl)c2)[nH]n1`, which max response is on record?
A: Its max response is -4.85%.

Q: Which max response does the source give for `NC(=O)CSc1nnc(NC(=O)c2ccc3ccccc3c2)s1` here?
A: The max response was -9.56%.

Q: For `C[C@H]1CN([C@@H](C)CO)C(=O)CCCn2nncc2CO[C@@H]1CN(C)S(=O)(=O)c1cccc(C#N)c1`, which max response is on record?
A: Its max response is 8.11%.

Q: `O=C1OCCOC2CCCc3oc(-c4ccccc4)c1c32` (centres undefined) was tested. Which max response did it give?
A: Its max response is -3.14%.

Q: Which max response does the source give for `O=C(c1ccccc1)c1ccc(C(=O)N2CCN(c3ccccc3)CC2)cc1` here?
A: Its max response is 6.71%.

Q: How did the max response turn out when `CCCCC[C@H](C)N1C[C@@H](COCc2ccccc2)Oc2cc(N3CCC[C@@H]3CO)ccc2S1(=O)=O` was run?
A: The max response was 11.7%.

Q: Which max response does the source give for `CS(=O)(=O)c1ccc2nc(NC(=O)C3C4C=CC(C4)C3C(=O)O)sc2c1` (centres undefined) here?
A: Its max response is -8.9%.

Q: `CCOC(=O)C1(C)CCCN(C(=O)c2ccc(F)c(Cl)c2)C1` (centres undefined) was tested. Which max response did it give?
A: The max response was -14.5%.

Q: `FC(F)(F)C1CCCN(c2nsc3ccccc23)C1` (centres undefined) was tested. Which max response did it give?
A: The max response was -91.2% (active).

Q: `Cc1ccc(C)c(C(O)c2ncc(-c3cccc4ccccc34)[nH]2)c1` (centres undefined) was tested. Which max response did it give?
A: Its max response is -1.21%.

Q: With `CC(OC(=O)CNC(=O)c1ccc(Cl)c([N+](=O)[O-])c1)C(=O)NCc1ccco1` (centres undefined) as the molecule, how does the max response read?
A: The max response was -12%.
